Experimental data: the supplement of paper PMC12350171
Structures can show the parent of a compound that is named as a salt. Unmarked numbers belong to inactive results.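 The calls were made as follows: active = AUC significantly below DMSO controls by Student t-fit with adjusted P under 0.01; inactive = not significantly reduced.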

What follows are molecules tested on Haemophilus parainfluenzae (assay: growth AUC normalised to DMSO control (fraction of control); higher = less growth inhibition, active = hit call of the paper). Details: 20 µM.
Method in brief: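 Three biological replicates were carried out, with OD578 read hourly for 24 h. Before inoculation at a starting OD578 of 0.01, pathogens were passaged anaerobically twice; plates were pre-reduced mGAM containing 20 μM compound and 1% DMSO, sealed with breathable membranes, and the Haemophilus parainfluenzae medium carried added hemin and NAD. Area under each growth curve was calculated by the trapezoidal rule up to the exponential-to-stationary transition and normalised to DMSO controls on the same plate.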
`NS(=O)(=O)c1cc(C(=O)O)cc(N2CCCC2)c1Oc1ccccc1` [Piretanide] was tested, and the “growth AUC normalised to DMSO control” value was 1.06. In the case of `CC(=O)N[C@@H](CC(C)C)C(=O)O` [N-Acetyl-L-leucine], the “growth AUC normalised to DMSO control” value is reported as 1.02. With `NS(=O)(=O)c1cc(C(=O)O)c(NCc2ccco2)cc1Cl` [Furosemide] the “growth AUC normalised to DMSO control” value was 1. With `O=C(CCCCC(=O)Nc1c(I)cc(I)c(C(=O)O)c1I)Nc1c(I)cc(I)c(C(=O)O)c1I` [Iodipamide] the “growth AUC normalised to DMSO control” value was 1.01. With `CO[C@H]1/C=C/O[C@@]2(C)Oc3c(C)c(O)c4c(O)c(c(/C=N/N5CCN(C6CCCC6)CC5)c(O)c4c3C2=O)NC(=O)/C(C)=C\C=C\[C@H](C)[C@H](O)[C@@H](C)[C@@H](O)[C@@H](C)[C@H](OC(C)=O)[C@@H]1C` [Rifapentine] the “growth AUC normalised to DMSO control” value was 0.0302 (active). In the case of `C#Cc1cccc(Nc2ncnc3cc(OCCOC)c(OCCOC)cc23)c1` [Erlotinib], the “growth AUC normalised to DMSO control” value is reported as 1.04. `NC[C@H]1O[C@H](O[C@H]2[C@H](O[C@@H]3O[C@H](CO)[C@@H](O)[C@H]3O)[C@@H](O)[C@H](N)C[C@@H]2N)[C@H](N)[C@@H](O)[C@@H]1O` [Ribostamycin sulfate salt] was tested, and the “growth AUC normalised to DMSO control” value was 0.812 (active). `CCN(CC)CCNC(=O)COc1ccc(OC)cc1` [Mefexamide hydrochloride] was tested, and the “growth AUC normalised to DMSO control” value was 0.985. `CC(C)Cc1ccc([C@H](C)C(=O)O)cc1` [(S,+) Ibuprofen] was tested, and the “growth AUC normalised to DMSO control” value was 0.941. With `OCC(O)CN1CCN(c2ccccc2)CC1` (stereo unspecified) [Dropropizine] the “growth AUC normalised to DMSO control” value was 1.07. For `CCc1ccc(CCOc2ccc(CC3SC(=O)NC3=O)cc2)nc1` (stereo unspecified) [Pioglitazone], the “growth AUC normalised to DMSO control” value was 0.955.
